Measured values published in PubChem BioAssay AID493168 (National Center for Advancing Translational Sciences (NCATS), 2011).
Results filed as inconclusive are left out. Entries that show only a call come without a potency. Active and inactive are the calls of the source. Calls come from the whole dose curve; as a rule, active = well fitted inhibition curve with a large enough effect; inconclusive = small, poorly fitted or top-dose-only effect, or effect the other way; inactive = flat fitted curve, though single readings scatter.

Target: Ubiquitin carboxyl-terminal hydrolase 2 (Homo sapiens) (UniProt O75604)
Sequence (O75604 whole entry, looked up): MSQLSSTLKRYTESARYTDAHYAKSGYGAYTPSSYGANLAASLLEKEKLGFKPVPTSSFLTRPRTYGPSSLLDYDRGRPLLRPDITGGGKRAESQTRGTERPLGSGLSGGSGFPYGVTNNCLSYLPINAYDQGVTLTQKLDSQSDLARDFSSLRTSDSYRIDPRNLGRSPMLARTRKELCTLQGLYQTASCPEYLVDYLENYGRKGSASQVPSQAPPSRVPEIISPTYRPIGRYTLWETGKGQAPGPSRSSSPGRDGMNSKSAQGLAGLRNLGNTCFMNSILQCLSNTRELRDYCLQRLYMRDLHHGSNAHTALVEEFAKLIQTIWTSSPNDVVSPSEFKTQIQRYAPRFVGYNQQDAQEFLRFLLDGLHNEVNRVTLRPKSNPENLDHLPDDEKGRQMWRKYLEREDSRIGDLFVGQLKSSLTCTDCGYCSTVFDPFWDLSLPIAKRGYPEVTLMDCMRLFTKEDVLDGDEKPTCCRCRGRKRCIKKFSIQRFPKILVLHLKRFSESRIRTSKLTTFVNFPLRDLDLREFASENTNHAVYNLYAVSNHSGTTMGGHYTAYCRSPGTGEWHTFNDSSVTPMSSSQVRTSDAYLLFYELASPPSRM
Experiment: Confirmation Assay for Inhibitors of Ubiquitin-specific Protease USP2a Using CHOP2 as the Reporter; note: nearly all actives have a fitted effect of over 55% in size
Conditions: USP2 core, Ub-CHOP2 coupled reporter fluorescence; series mostly up to 38.3 µM
How it was run: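 Ub-CHOP2 cleavage coupled to reporter activation was read by fluorescence after 60 min at RT, with 25 nM final Ub-CHOP2 and substrate. Enzyme (10 nM final USP2 core) first sat 30 min with compound; data were normalized to NEM and fitted to concentration-response curves.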
Potency is the fitted concentration of half-maximal effect.

Row | SMILES | Potency
1 | Cc1sc2nc(CN3CCN(c4ccc(O)cc4)CC3)[nH]c(=O)c2c1C | inactive
2 | C=CCNCCOCCOc1ccccc1-c1ccccc1 | inactive
3 | Cc1cc(C)n(C(=O)c2cccc(S(=O)(=O)N3CCCC3)c2)n1 | inactive
4 | COc1cc(C)ccc1OCCOc1cc(C)ccc1Cl | inactive
5 | CCc1cc(C(=O)N=Nc2c(O)[nH]c3ccc([N+](=O)[O-])cc23)c2ccccc2n1 | 14.7 µM (active)
6 | Cc1ccc(NC(=O)c2cc(-c3ccco3)nc3ccccc23)cc1S(=O)(=O)N1CCOCC1 | 11.7 µM (active)
7 | Cc1ccccc1NC(=O)CSc1nnc(-c2ccco2)c(-c2ccco2)n1 | inactive
8 | Cc1ccc(N(CC(=O)N/N=C/c2ccco2)S(=O)(=O)c2ccccc2)cc1 | inactive
9 | CCC(C(=O)NCc1ccccc1OC)n1nc(C)n2c(cc3occc32)c1=O (configuration not stated) | inactive
10 | O=[N+]([O-])c1cc(-c2nnc(Nc3ccccc3)c3ccccc23)ccc1N1CCOCC1 | inactive
11 | COC(=O)C1Sc2[nH]c(=O)sc2C(c2ccc(Cl)cc2)C1C(=O)OC (configuration not stated) | inactive
12 | CCCCC1NC(C(=O)O)CS1 (configuration not stated) | inactive
13 | COc1ccc(-n2c(O)c(/C=N/n3cnnc3)c3ccccc3c2=O)cc1 | inactive
14 | COc1ccc(-c2nnn(CC(=O)N3CCOCC3)n2)cc1 | inactive
15 | COc1cc(OC)cc(-c2c(C#Cc3ccsc3)c3cc(-c4ccc(OC)c(F)c4)ccc3n2C)c1 | inactive
16 | O=C(c1ccccc1)N1CCN(C2C3CC4CC(C3)CC2C4)CC1 (configuration not stated) | inactive
17 | CN(c1cccc(NC(=O)Nc2cccc(Cl)c2)c1)S(C)(=O)=O | inactive
